# Screens from PubChem BioAssay.
# Anesthetic bind: candidate novel general anesthetic via apoferritin binding | P02791 | apoferritin/1-aminoanthracene competitive binding, fluorescence | Potency, µM (titrated, usually from 77.5 µM), without a hit: top-dose activity change, negative = displacement, most hits filed as inhibitors | 0.074% of 350,000 active; active means well fitted inhibition curve with a large enough effect; inconclusive means small, poorly fitted or top-dose-only effect; inactive means no such curve, though single readings can be large or run the other way; further: potency means the concentration at half of the fitted maximal effect; on the % scale 0 is the no-effect control and ±100 the full control effect; nearly all actives have a fitted effect of over 20% in size
# Target sequence (P02791 2-175 limits assumed): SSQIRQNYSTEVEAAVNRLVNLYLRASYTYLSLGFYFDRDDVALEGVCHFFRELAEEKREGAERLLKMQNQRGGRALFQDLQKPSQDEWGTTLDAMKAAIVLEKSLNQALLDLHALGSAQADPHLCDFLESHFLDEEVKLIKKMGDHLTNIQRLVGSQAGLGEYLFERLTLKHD
#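 Horse-spleen apoferritin (10 uM) was mixed with 50% saturated 1-aminoanthracene in PBS, exposed to compounds for 10 min at room temperature, and read for fluorescence (ex 380 nm, em 535 nm). Competitive displacement was fitted with a four-parameter Hill equation.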
# D2 ag-1: activates the human D2 dopamine receptor; DiscoveRx PathHunter D2 beta-arrestin, luminescence, 90 min; 100% = 57 uM dopamine signal; 0.084% of 360,000 active; activation, % (test concentration not listed); in the data active means activation above about 40%; inconclusive means between about 15% and that limit
# Target sequence (P14416 whole entry, looked up): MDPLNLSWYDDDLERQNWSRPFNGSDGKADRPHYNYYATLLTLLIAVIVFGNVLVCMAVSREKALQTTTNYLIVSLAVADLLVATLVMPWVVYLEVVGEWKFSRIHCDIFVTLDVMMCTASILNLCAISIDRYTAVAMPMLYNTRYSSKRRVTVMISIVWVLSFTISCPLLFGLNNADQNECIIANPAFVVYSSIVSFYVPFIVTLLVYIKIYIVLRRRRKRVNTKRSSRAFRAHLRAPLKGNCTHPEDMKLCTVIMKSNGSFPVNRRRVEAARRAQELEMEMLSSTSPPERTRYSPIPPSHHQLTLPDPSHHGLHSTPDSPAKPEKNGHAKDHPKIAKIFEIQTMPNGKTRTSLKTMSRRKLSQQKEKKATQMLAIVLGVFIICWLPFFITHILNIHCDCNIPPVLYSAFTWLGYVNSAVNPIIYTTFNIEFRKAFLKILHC
#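 Agonist mode: compounds alone added to overnight-plated D2 PathHunter cells for 90 min at 37 C, with 57 uM final dopamine (EC100) defining full response. Beta-arrestin recruitment detected by chemiluminescent reagent, read after 1 h at ambient temperature.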
# D2 ag-2: agonists of human D2 dopamine receptor; P14416; 0.53% of 340,000 active; HEK293 T-REx D2 cells, calcium flux agonist mode; activation, % at 2 µM;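 active means activation over 3 SD above normal in the single-dose calcium agonist read, cut at about 30% in these data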; further: 0% is about no effect
#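 Agonism scored from kinetic calcium signal (1 read/sec, 180 s) following compound pin transfer, after a 10 s baseline. Cells: HEK293 Trex line expressing inducible D2 receptor coupled to calcium, dye-loaded after overnight culture at 30 C.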
# D2 PAM-1: potentiates the human D2 dopamine receptor allosterically; P14416; DiscoveRx D2 beta-arrestin cells, luminescence, 90 min; 100% = 57 uM dopamine signal; potentiation, % (test concentration not listed); 0.23% of 360,000 active; AID 624464; in the data active means potentiation above about 50%; inconclusive means mostly about 30% to 49%
#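 PathHunter D2 cells, attached overnight at 37 deg C, received compound in DMSO plus dopamine at EC20 (50 nM final) for 90 min at 37 deg C. Beta-arrestin recruitment was read as luminescence after 1 h with detection reagent at ambient temperature.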
# D2 antagonist: D2 dopamine receptor (human) antagonism. P14416. HEK293 TREx D2 cells, calcium flux, dopamine EC80. inhibition, % at 10 µM. 2% of 340,000 active; in the data active means inhibition above about 30%; inactive means below that, where a call was filed; further: 0% is about no effect
#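 Tetracycline-induced HEK293 T-REx cells expressing D2 force-coupled to calcium signalling were dye-loaded, exposed to compound for 180 s, then challenged with an EC80 of dopamine; calcium flux was followed kinetically for a further 180 s.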
# D2 PAM-2: positive allosteric modulators of human D2 dopamine receptor. P14416. HEK293 T-REx D2, calcium flux, EC20 dopamine potentiation. potentiation, % at 10 µM. 0.34% of 340,000 active. AID 485347;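 active means potentiation over 3 SD above the plate norm, cut at about 30% in these data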; further: 0% is about no effect
#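 Primary screen. Calcium kinetics in induced HEK293 T-REx D2 cells: compound pre-addition 180 s, EC20 dopamine, 180 s more.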
# The depositor's hits bear a star; ? = inconclusive; . = not tested or not shown. Sampled rows, rich in hits. Any-hit rate of the full collection: about 2.5%.
SMILES,Anesthetic bind,D2 ag-1,D2 ag-2,D2 PAM-1,D2 antagonist,D2 PAM-2
COc1ccc(NC(=O)c2sc(=O)n(Cc3cccc(C(F)(F)F)c3)c2C)cc1OC,.,8.0,.,0.7,.,.
Cc1c(C(C)NC(=O)Nc2ccc(F)cc2F)cnn1C (configuration not stated),7.0%,-3.4,-0.8,-24.1,38.2*,-13.4
O=c1oc2ccccc2cc1-c1nc2c(s1)CCc1ccccc1-2,1.2%,10.5,-1.1,?,8.7,-9.9
COCCNc1nc(NCC2CCCCC2)c2sc(-c3ccccc3)cc2n1,.,?,.,-22.7,.,.
CN(C)S(=O)(=O)c1cccc(C(=O)Nc2ccccc2)c1,-1.8%,6.5,-0.3,-4.4,47.0*,2.6
O=C(Cc1csc(Nc2nc(=S)[nH]c3ccccc23)n1)NCc1ccc(Cl)cc1,-22.3%,0.0,0.2,-0.8,9.6,-15.5
CCOc1nc(NCCO)nc(NCCC2=CCCCC2)n1,-6.2%,-1.8,0.2,-5.1,-14.8,49.1*
O=C1N(CN2CCC3(CC2)OCCO3)c2ccccc2C12OCCCO2,-9.2%,-3.1,0.1,-10.0,3.7,5.5
Cc1cc(C)cc(C(=O)OCC(=O)N2CCCC2)c1,3.0%,-4.8,0.0,0.1,-16.8,-19.7
COc1ccc(CCNC(=O)c2n[nH]c3ccccc23)cc1,-10.1%,1.9,4.3,1.3,41.8*,-10.2
COc1ccc(CNC(=O)Nc2cccc(C(F)(F)F)c2)cc1OC,-13.4%,-0.8,2.9,-28.1,45.8*,-8.5
CCNC(=S)NS(=O)(=O)c1ccc(F)cc1,3.3%,-12.6,-0.4,-13.2,10.2,9.6
CCc1cc(C(=O)N2CCN(S(=O)(=O)c3ccc(Cl)cc3)CC2)sc1C,.,-1.6,-0.1,-7.9,38.5*,-19.4
CCCCN(C)C(=S)Nc1ccc(Oc2ccccc2)cc1,-8.9%,-1.9,-1.1,9.2,6.2,10.4
COc1ccc(Cn2nnnc2C(C(C)C)N2CCN(c3ccccc3OC)CC2)cc1 (configuration not stated),0.6%,-1.2,0.2,-3.8,53.0*,-9.2
CC(=O)c1ccc2c(c1)Nc1ccccc1S2,-2.1%,?,0.0,51.9*,6.9,-3.0
Fc1ccc(-n2ncc3c(NCCCN4CCOCC4)ncnc32)cc1,-3.7%,.,-0.4,.,.,3.6
O=S(=O)(NCC(c1cccnc1)N1CCOCC1)c1ccc(Cl)cc1 (configuration not stated),-2.4%,-3.7,0.5,-0.3,2.5,-6.9
CC1CN(C(=O)CCC(=O)NCc2ccc(F)cc2)c2ccccc2S1 (configuration not stated),-21.5%,-2.2,0.5,-0.7,-10.1,-2.6
O=C(c1ccc2c3c(cccc13)CC2)C1CCCN(Cc2ccc(OCCO)cc2)C1 (configuration not stated),-9.0%,-0.1,0.3,-4.8,30.8*,-31.9
COc1ccc(N(C(=O)CNC(=O)c2ccco2)C(C(=O)NC2CCCC2)c2cccnc2)cc1 (configuration not stated),6.4%,-1.1,0.7,8.0,5.1,-0.5
CC(=O)NCc1ccc(C(=O)CCl)s1,-0.4%,-0.5,.,1.1,.,.
O=C(NC1CCCCC1)C(c1ccncc1)N(C(=O)c1csnn1)c1ccc(F)cc1 (configuration not stated),2.1%,-1.2,0.5,-14.1,37.0*,-1.0
CCCN1CCC(=O)N([C@H](CN=[N+]=[N-])Cc2ccccc2)CC1,-8.4%,-3.2,0.1,-13.1,37.5*,5.7
CCCCCCC(C)NC(=S)Nc1cc(S(=O)(=O)N(C)C)ccc1C (configuration not stated),-8.9%,-1.4,1.4,-41.2,92.2*,-27.1
SMILES,Anesthetic bind,D2 ag-1,D2 ag-2,D2 PAM-1,D2 antagonist,D2 PAM-2
C=C1C(=O)C=C2CN(C(=O)c3ccccc3)[C@@](Cc3ccc(F)cc3)(C(=O)OC)[C@@H]12,-2.8%,-8.7,24.3,-23.8,44.1*,9.2
COc1ccccc1N1CCN(Cc2cc3c(cc2Br)OCCO3)CC1,-8.1%,-18.1,-1.3,-17.6,104.2*,-27.1
CCOC(=O)CCC(=O)NCc1ccc2c(c1)cc(C)n2C,-12.0%,-0.4,0.4,1.6,-7.9,-5.2
COc1ccc(C)cc1NC(=O)NCc1ccc(F)cc1,-7.7%,-5.7,-0.7,-22.3,52.8*,-20.3
CCCCn1c2ccccc2c2nnc(SCC(=O)NC3=NN=C(c4ccccc4)CS3)nc21,?,.,-0.2,.,69.6*,6.7
O=C(Cn1c2[n+](c3ccc(C(F)(F)F)cc31)CCCCC2)c1cccc([N+](=O)[O-])c1,-10.3%,-7.6,0.6,-20.5,35.3*,-22.1
OC(COc1cccc2ccccc12)CN1CCN(c2ccccc2Cl)CC1 (configuration not stated),50.6%,-12.6,7.9,-43.5,39.1*,-17.9
Cc1cc(NC(=O)CN2CC(C)OC(C)C2)n(-c2nc3ccccc3s2)n1 (configuration not stated),-11.7%,-1.6,0.1,-12.5,34.3*,9.1
O=C(NCc1ccccc1F)C1CCN(S(=O)(=O)c2ccccc2)CC1,8.2%,-2.3,-0.7,-4.8,-7.4,-8.2
COc1ccc(OC)c(NC(=O)C(=O)NNC(=O)c2cccs2)c1,-5.7%,0.1,-0.4,4.9,38.1*,19.7
O=C(CN(C(=O)c1csnn1)c1ccc(F)c(Cl)c1)NCc1ccc(F)cc1,-10.9%,-3.0,.,-9.1,.,8.6
COc1cc(OC)cc(-c2nnc(Sc3ccc(C=O)cc3[N+](=O)[O-])o2)c1,-12.7%,.,0.4,.,-5.7,-6.7
COC(=O)C1=C(C)Nc2nnnn2C1c1cccnc1 (configuration not stated),-1.0%,-2.0,.,-2.6,.,.
N#Cc1c(NC(=O)CSc2nc(-c3ccco3)cc(C(F)(F)F)n2)sc2c1CCCC2,-3.8%,-0.3,0.1,6.1,-5.3,44.4*
O=C(c1ccc([N+](=O)[O-])o1)N1CCN(c2nc3c(Cl)cccc3s2)CC1,.,10.2,0.1,69.4*,0.1,2.5
O=C(NC(=S)N1CCN(c2ccc([N+](=O)[O-])cc2)CC1)c1ccccc1,-8.7%,3.3,-0.3,-1.9,31.0*,-3.3
CCOC(=O)c1c(C)[nH]c(C)c1C(=O)CSc1nnc(-c2cc(OC)c(OC)c(OC)c2)o1,-8.3%,-1.1,-0.5,-5.0,8.7,-13.2
